This passage reports inhibition results from ChEMBL document CHEMBL1961873, “Compounds: GSK PKIS; Assays: Nanosyn kinase panel” (2012).

Broadly, the inhibition is the drop in the measured response relative to a control, in per cent.

The target in assay [1] is Sphingosine kinase 1 (Homo sapiens) (UniProt Q9NYA1). Conditions: at 1 µM.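 Further: mean SPHK1 inhibition value reported from the GSK PKIS kinase panel screen.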
Assay [2] has as its target T1, Sphingosine kinase 2 (Homo sapiens) (UniProt Q9NRA0).
T1 sequence (whole entry): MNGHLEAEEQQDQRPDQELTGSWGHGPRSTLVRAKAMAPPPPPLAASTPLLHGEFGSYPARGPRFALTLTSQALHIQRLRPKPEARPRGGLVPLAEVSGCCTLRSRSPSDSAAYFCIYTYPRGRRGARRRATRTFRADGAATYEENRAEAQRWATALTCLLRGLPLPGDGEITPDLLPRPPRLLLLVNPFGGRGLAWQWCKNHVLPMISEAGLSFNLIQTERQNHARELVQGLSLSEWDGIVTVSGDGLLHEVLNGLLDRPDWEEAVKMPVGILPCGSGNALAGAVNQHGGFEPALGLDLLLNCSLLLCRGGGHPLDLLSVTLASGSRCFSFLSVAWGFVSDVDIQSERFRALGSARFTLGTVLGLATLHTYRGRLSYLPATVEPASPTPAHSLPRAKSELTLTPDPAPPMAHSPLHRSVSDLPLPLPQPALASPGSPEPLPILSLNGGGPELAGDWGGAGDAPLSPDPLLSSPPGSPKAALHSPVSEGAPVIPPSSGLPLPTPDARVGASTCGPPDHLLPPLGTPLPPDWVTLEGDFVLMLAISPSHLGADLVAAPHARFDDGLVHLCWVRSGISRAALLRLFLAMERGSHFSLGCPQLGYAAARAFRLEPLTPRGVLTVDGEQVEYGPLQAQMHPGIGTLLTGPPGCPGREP
Conditions: at 0.1 µM.

Assay [3] deals with T1, Sphingosine kinase 2 (Homo sapiens). Conditions: at 1 µM.
The target of assay [4] is Casein kinase II subunit alpha (Homo sapiens) (UniProt P68400). The note with it: at 0.1 µM.
Chain of Casein kinase II subunit alpha (Homo sapiens) (P68400 whole entry, looked up): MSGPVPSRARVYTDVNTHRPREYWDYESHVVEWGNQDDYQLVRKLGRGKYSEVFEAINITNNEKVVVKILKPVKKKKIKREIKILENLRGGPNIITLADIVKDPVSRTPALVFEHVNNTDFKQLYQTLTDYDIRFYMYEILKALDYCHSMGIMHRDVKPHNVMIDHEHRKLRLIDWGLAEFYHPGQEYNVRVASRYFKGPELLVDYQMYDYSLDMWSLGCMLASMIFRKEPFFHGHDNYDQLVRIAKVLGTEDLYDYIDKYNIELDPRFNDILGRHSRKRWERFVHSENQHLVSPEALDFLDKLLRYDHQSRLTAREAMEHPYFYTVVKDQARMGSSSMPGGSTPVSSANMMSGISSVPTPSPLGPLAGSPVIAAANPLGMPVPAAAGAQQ
Assay [5] has the same target. The note with it: at 1 µM.
In assay [6] the target is T2, Inhibitor of nuclear factor kappa-B kinase subunit alpha (Homo sapiens) (UniProt O15111).
T2 sequence (whole entry): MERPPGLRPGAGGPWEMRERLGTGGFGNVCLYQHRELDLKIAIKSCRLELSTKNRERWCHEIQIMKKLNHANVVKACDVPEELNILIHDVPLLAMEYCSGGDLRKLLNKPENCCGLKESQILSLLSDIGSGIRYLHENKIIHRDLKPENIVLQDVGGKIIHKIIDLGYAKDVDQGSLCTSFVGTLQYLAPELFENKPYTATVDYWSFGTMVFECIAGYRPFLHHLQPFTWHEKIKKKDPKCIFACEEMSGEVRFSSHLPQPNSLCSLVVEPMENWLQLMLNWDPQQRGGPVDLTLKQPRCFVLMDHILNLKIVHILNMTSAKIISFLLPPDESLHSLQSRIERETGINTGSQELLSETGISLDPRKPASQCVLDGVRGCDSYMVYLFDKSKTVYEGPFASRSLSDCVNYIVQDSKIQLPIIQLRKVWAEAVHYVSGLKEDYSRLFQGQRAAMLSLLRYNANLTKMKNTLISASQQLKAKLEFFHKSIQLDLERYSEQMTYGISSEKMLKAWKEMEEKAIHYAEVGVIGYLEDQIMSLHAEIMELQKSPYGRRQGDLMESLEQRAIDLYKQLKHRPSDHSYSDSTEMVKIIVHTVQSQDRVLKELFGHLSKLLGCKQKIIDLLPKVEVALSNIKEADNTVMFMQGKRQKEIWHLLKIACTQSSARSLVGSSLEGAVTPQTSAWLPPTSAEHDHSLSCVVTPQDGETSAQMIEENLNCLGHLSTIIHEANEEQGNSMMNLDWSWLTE
The note with it: at 0.1 µM.

Assay [7] addresses T2, Inhibitor of nuclear factor kappa-B kinase subunit alpha (Homo sapiens). The note with it: at 1 µM.
Assay [8] addresses T3, Inhibitor of nuclear factor kappa-B kinase subunit beta (Homo sapiens) (UniProt O14920).
T3 sequence (whole entry): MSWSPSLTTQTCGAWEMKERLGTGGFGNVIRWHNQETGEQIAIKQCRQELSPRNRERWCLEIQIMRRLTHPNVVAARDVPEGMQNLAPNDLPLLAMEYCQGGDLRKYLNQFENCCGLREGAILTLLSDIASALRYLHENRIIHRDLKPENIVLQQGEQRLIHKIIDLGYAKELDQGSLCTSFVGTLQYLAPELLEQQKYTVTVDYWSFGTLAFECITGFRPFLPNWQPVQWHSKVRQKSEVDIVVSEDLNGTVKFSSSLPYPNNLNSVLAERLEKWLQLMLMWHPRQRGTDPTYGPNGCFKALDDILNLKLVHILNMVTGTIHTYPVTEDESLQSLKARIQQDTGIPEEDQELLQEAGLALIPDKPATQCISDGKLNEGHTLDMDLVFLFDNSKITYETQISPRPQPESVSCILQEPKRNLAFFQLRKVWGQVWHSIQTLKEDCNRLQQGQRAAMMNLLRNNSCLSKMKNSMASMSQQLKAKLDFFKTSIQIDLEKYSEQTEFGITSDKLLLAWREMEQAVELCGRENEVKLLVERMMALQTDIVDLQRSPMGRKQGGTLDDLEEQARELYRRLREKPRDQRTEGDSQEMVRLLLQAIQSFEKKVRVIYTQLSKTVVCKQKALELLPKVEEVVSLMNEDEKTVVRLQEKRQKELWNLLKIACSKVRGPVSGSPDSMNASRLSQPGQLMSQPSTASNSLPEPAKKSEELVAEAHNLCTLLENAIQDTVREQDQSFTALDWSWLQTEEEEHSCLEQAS
Conditions: at 0.1 µM.

Assay [9] has as its target T3, Inhibitor of nuclear factor kappa-B kinase subunit beta (Homo sapiens). Conditions: at 1 µM.
The target in assay [10] is T4, Inhibitor of nuclear factor kappa-B kinase subunit epsilon (Homo sapiens) (UniProt Q14164).
T4 sequence (whole entry): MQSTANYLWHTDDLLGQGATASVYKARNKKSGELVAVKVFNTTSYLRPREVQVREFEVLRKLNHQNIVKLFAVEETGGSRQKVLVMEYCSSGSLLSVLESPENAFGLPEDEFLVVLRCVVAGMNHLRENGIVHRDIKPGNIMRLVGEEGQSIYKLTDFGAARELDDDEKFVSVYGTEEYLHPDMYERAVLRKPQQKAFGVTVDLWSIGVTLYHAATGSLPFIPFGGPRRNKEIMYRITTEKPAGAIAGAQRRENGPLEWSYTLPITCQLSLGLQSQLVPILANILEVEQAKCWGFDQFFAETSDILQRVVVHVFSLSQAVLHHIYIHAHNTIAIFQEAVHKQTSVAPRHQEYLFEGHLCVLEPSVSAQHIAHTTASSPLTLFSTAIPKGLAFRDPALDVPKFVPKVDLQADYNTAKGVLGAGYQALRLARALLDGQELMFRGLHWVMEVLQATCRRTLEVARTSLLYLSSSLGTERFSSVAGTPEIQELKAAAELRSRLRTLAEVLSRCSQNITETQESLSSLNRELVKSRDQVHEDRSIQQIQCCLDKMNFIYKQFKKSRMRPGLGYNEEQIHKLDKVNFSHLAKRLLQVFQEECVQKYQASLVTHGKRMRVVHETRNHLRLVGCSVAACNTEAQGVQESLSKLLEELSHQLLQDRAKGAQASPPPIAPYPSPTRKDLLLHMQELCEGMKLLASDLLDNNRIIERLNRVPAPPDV
Conditions: at 0.1 µM.

The target in assay [11] is T4, Inhibitor of nuclear factor kappa-B kinase subunit epsilon (Homo sapiens). The note with it: at 1 µM.
Assay [12] deals with T5, Serine/threonine-protein kinase Nek1 (Homo sapiens) (UniProt Q96PY6).
T5 sequence (whole entry): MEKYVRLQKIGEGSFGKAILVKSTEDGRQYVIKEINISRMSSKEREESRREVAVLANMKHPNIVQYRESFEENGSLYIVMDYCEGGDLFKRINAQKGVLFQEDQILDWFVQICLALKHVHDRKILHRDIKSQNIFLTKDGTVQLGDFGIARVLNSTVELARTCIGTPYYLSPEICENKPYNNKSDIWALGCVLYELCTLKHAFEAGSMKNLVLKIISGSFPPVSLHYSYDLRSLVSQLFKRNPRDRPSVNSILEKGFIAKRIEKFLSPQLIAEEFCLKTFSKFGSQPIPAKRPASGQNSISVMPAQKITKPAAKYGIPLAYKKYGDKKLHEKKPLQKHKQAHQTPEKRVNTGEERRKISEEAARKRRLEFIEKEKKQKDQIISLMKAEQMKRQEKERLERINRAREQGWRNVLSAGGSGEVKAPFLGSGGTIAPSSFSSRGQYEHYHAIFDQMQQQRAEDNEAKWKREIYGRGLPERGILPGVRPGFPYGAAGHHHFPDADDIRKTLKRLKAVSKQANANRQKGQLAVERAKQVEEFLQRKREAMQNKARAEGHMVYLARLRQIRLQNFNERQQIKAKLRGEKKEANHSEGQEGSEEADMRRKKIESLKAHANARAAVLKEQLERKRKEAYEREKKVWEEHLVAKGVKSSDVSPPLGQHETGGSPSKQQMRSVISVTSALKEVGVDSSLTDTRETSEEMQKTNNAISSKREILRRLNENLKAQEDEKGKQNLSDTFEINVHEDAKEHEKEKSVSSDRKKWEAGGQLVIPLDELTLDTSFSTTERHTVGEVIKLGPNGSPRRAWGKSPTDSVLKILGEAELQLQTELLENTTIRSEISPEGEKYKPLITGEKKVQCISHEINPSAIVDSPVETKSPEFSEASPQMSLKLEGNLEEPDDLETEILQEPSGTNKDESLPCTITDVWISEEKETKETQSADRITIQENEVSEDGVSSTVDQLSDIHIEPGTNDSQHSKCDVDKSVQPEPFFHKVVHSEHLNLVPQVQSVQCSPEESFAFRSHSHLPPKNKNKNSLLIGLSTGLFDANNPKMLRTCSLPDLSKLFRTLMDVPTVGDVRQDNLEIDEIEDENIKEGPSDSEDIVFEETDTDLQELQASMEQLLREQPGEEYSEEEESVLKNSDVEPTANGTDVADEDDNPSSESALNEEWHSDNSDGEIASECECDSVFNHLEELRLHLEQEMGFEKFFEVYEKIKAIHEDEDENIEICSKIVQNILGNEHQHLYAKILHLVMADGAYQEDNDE
Conditions: at 0.1 µM.

Assay [13] concerns the target T5, Serine/threonine-protein kinase Nek1 (Homo sapiens). Conditions: at 1 µM.
The target in assay [14] is T6, Serine/threonine-protein kinase Nek2 (Homo sapiens) (UniProt P51955).
T6 sequence (whole entry): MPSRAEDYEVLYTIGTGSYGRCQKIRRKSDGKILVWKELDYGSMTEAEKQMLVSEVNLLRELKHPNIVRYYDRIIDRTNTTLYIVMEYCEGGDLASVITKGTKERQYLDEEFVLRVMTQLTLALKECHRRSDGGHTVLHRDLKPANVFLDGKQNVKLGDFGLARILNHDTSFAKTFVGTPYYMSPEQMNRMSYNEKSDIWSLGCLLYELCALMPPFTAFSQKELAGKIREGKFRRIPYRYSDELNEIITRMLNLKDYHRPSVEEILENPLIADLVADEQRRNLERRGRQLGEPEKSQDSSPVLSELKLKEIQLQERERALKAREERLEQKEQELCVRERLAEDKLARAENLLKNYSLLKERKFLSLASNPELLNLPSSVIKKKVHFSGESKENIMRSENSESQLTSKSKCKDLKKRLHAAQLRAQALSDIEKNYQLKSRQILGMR
Conditions: at 0.1 µM.

In assay [15] the target is T6, Serine/threonine-protein kinase Nek2 (Homo sapiens). Conditions: at 1 µM.
The target of assay [16] is Serine/threonine-protein kinase Nek6 (Homo sapiens) (UniProt Q9HC98). The note with it: at 0.1 µM.
Chain of Serine/threonine-protein kinase Nek6 (Homo sapiens) (Q9HC98 whole entry): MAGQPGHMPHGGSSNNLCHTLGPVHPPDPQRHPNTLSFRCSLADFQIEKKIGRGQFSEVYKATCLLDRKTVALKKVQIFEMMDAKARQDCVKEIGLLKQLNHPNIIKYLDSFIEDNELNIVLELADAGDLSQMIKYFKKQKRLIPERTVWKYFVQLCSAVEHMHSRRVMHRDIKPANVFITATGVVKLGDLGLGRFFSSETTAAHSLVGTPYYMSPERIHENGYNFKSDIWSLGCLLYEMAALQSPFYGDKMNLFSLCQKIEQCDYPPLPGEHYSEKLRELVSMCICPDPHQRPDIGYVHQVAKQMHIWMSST
Assay [17] shares this target. The note with it: at 1 µM.
Assay [18] has as its target Serine/threonine-protein kinase Nek7 (Homo sapiens) (UniProt Q8TDX7). Conditions: at 0.1 µM.
The target is the same in assay [19]. The note with it: at 1 µM.
For assay [20], the target named is T7, Serine/threonine-protein kinase Nek9 (Homo sapiens) (UniProt Q8TD19).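 Further: reported value is the mean percent inhibition of NEK9.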
T7 sequence (whole entry): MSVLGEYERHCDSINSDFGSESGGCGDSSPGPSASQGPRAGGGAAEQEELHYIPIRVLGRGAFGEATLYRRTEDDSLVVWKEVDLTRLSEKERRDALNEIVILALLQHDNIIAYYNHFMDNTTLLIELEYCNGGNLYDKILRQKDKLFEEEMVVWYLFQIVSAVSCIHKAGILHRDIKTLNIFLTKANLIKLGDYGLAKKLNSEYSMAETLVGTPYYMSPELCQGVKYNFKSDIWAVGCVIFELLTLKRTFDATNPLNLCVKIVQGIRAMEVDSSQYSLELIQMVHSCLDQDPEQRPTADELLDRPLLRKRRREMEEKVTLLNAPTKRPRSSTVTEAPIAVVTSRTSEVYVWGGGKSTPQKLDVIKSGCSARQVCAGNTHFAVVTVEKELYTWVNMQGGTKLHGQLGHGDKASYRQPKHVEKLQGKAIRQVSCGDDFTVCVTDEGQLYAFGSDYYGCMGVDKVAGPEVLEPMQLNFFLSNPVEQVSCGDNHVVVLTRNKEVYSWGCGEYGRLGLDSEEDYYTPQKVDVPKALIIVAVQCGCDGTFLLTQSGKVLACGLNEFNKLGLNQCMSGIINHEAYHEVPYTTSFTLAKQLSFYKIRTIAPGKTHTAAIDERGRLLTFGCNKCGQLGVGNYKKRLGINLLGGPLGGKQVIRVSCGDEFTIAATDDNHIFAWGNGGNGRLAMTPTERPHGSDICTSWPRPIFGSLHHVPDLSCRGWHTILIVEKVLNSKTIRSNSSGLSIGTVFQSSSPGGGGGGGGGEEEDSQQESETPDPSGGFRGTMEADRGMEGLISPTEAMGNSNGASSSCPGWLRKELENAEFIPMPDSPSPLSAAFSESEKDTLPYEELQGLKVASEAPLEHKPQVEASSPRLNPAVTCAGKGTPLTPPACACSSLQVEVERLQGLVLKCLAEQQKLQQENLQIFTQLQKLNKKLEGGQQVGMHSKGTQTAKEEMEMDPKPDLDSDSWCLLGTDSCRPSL
The note with it: at 0.1 µM.

Chain of Serine/threonine-protein kinase Nek7 (Homo sapiens) (Q8TDX7 whole entry, looked up): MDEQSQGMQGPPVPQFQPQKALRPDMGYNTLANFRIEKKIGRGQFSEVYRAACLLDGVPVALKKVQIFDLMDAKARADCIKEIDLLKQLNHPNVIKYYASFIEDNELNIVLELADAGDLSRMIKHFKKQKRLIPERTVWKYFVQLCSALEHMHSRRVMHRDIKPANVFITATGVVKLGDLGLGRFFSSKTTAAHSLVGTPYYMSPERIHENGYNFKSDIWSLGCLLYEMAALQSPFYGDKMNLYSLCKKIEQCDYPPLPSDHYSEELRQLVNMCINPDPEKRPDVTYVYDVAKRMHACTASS
Chain of Sphingosine kinase 1 (Homo sapiens) (Q9NYA1 whole entry): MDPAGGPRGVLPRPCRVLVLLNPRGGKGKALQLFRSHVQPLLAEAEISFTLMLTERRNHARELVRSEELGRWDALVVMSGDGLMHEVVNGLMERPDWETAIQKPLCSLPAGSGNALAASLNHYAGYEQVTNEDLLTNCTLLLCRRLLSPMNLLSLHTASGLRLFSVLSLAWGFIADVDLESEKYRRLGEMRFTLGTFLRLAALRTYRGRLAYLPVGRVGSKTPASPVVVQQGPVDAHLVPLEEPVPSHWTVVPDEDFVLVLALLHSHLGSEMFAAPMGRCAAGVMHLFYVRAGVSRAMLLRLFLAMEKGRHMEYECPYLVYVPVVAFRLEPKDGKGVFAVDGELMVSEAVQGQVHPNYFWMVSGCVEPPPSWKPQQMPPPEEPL

In the case of `COc1cccc(/C=N/Nc2ncnc3c2cnn3-c2cccc(OC)c2)c1`, the inhibition in [1] was 0.34%; in assay [2], -0.71%; in assay [3] it was -0.63%; in assay [4], 5.99%; in assay [5], 3.05%; in [6] it was 7.48%. Also, the inhibition in assay [7] is -3.48%; in assay [8] it was 6.4%; in assay [9], 6%; in assay [10] it was 4.37%; in assay [11], 6.73%; in assay [12], 1.81%. Further, the inhibition in assay [13] turned out to be 3.93%; in [14], 5.68%; in assay [15], 3.79%; in assay [16], 1.07%; in assay [17] it was 2.21%; in assay [18] it was 3.9%. The inhibition in [19] came to 8.57%; in [20], 7.75%.
